This is a sample that favours compounds with a hit; in the whole collection about 1.8% have one here.
Sa ugtP lethal = growth inhibition of ugtP-null S. aureus, primary screen, RN4220 ugtP deletion, OD600. 330,000 tested, 0.54% active. growth inhibition, % (test concentration not listed). AID 1259309, 2017. 16 h; in the data active = growth inhibition above about 68%;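 also: plate controls were untreated wells for no effect and antibiotic for full effect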
RN4220 kill = growth inhibition of S. aureus RN4220, primary screen, OD600; 16 h; inhibition, % (test concentration not listed); 330,000 tested, 0.33% active; in the data active = inhibition above about 85%;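 also: plate controls were untreated cells for no effect and reference antibiotic for full effect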
PrPC TRFRET = inhibitors of human cell surface prion protein PrPC, primary screen, cell-based, TR-FRET; inhibition, % at 13.8 µM; Major prion protein (Homo sapiens), P04156; AID 720596, 2013; 370,000 tested, 0.43% active; TR-FRET read-out; in the data active = inhibition above about 24%; also: 0% = median of the test wells and 100% = reference compound wells
PrPC confirm = confirmation of inhibitors of cell surface human prion protein, confirmation, cell-based, TR-FRET; cell surface PrPC level; 1,500 tested, 65% active; inhibition, % at 13.8 µM; shares compounds with PrPC TRFRET; in the data active = inhibition above about 25%
LD9 tox = cytotoxicity in LD9 cells, cytotoxicity control for cell surface PrPc inhibitor project, cell-based, luminescence, high throughput; shares compounds with PrPC TRFRET; luminescence viability; inhibition, % at 13.8 µM; 1,500 tested, 29% active; AID 743201, 2013; in the data active = inhibition above about 9.5%
Starred values were filed as active, the others as inactive; x = not tested or not shown.

SMILES	Sa ugtP lethal	RN4220 kill	PrPC TRFRET	others
O=[N+]([O-])c1cc(C=NN2CCN(Cc3ccccc3)CC2)ccc1Cl	5	-1	x
CCCCc1c(Cc2cccc(F)c2)ncn1CCc1ccccc1OC	x	x	27*	PrPC confirm=19;LD9 tox=17*
CCCCc1c(-c2ccc(F)cc2F)ncn1CCc1ccccc1OC	x	x	3
CCOC(=O)C=Cc1ccc2c(c1)S(=O)(=O)N(c1cccc(OC)c1)C2CC(=O)OCC (stereo not given)	2	2	x
CCN(CC)c1ccc(C=c2sc3nnc(-c4ccccc4Cl)n3c2=O)cc1	-7	-3	x
O=C1C=C(c2cccc(Cl)c2O)CC(c2ccc(F)cc2)C1 (stereo not given)	5	10	x

Screening results as filed in PubChem.
